Screening data as filed in PubChem BioAssay.
TrxR1 inh – rat TrxR1 inhibition. hit rate 1% among 390,000. recombinant rTrxR1, NADPH fluorescence consumption, selenite substrate. Potency, µM (titrated, usually from 114 µM), without a hit: at the top dose activity change, negative = inhibition, hits mostly inhibitors. AID 588453. O89049; also: % is scaled to controls: 0 for no effect and ±100 for the full control effect; nearly all actives have a fitted effect of over 65% in size
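Rat TrxR1 (90 nM in the dispensed reagent) was pre-reduced with 400 uM NADPH for 5 min at room temperature, then incubated with compound for 15 min. After 400 uM selenite was added, NADPH fluorescence (Ex 340/Em 450 nm) was followed for 8 min.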
GLP1R inv ag – inverse agonists of human GLP-1 receptor. Potency, µM (titrated, usually from 38.3 µM), without a hit: at the top dose activity change, negative = inhibition, actives largely listed as inhibitors. HEK293 GLP-1R CRE-luciferase, luminescence, 24 h; GLP-1R form is constitutively active. hit rate 1.6% among 410,000. P43220; also: % is scaled to controls: 0 for no effect and ±100 for the full control effect; nearly all actives have a fitted effect of over 55% in size
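Assay principle: reduced luminescence from a cAMP-responsive reporter in HEK293 cells co-expressing a constitutively active GLP-1R. Conditions: 24 hr compound incubation, 37 deg C, 5% CO2.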
GLP1R ag – GLP-1 receptor (human) agonism | HEK293 GLP-1R CRE-luciferase, luminescence, 4-6 h; cells express a hypersensitive GLP-1R form | Potency, µM (highest dose often 45.6 µM), without a hit: top-dose activation, most hits filed as activators | P43220 | hit rate 0.007% among 380,000; also: % of control where 0% means no effect
HEK293 tox – cytotoxic in the GLP-1 receptor inverse agonist counter-screen; HEK293 cAMP-luciferase reporter cells, luminescence, 24 h; Potency, µM (doses to about 38.3 µM), inactives show top-dose activity change, negative = inhibition, hits mostly inhibitors; hit rate 0.13% among 410,000; AID 624418;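 also: loss of luciferase light is scored as toxicity; % is scaled to controls: 0 for no effect and ±100 for the full control effect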
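Here, cytotoxicity is scored as loss of luminescence. The MLSMR collection was tested on cells seeded in medium containing 10% Nu serum, with a 24 hr compound exposure preceded by 12 hours of culture.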
TrxR1 substrate – substrates of rat thioredoxin reductase 1. O89049. purified TrxR1 substrate turnover, NADPH consumption readout. Potency, µM (top dose mostly 114 µM), for inactives: top-dose activity change, negative = substrate turnover. hit rate 0.01% among 390,000. AID 588456; also: % is scaled to controls: 0 for no effect and ±100 for the full control effect; nearly all actives have a fitted effect of over 50% in size
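Rat TrxR1, dispensed at 90 nM, was prereduced with 400 uM NADPH (final) for 5 min at ~22 deg C, then incubated with compound 15 min before 400 uM selenite. A first-read NADPH fluorescence drop versus no-compound background flagged substrates.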
IDH1 R132H inh – human IDH1 R132H inhibition; IDH1-R132H enzyme, NADPH consumption, diaphorase/resazurin fluorescence; O75874; Potency, µM (highest dose often 76.6 µM), without a hit: top-dose activity change, negative = inhibition, most hits filed as inhibitors; hit rate 0.093% among 390,000; AID 602179; also: % is scaled to controls: 0 for no effect and ±100 for the full control effect; nearly all actives have a fitted effect of over 65% in size
Target sequence (O75874 whole entry R132H, stated change not applied): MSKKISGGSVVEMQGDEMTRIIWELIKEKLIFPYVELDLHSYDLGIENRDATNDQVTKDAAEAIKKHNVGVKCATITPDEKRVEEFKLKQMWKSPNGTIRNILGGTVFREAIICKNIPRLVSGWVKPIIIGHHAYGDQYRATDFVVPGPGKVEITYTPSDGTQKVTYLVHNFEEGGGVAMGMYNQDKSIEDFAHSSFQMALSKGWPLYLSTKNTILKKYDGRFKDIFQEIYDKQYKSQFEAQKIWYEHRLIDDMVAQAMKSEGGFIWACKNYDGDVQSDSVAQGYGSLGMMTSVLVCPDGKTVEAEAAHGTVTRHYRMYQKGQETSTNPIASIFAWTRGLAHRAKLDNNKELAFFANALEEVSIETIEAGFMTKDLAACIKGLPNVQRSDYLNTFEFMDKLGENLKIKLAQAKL
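IDH1-R132H (0.5 ug/mL) preincubated 30 min with compound, then NADPH (0.016 mM) and alpha-KG (2 mM) added; 80 min at RT, pH 7.5. Remaining NADPH coupled via diaphorase/resazurin to fluorescence (540/590 nm); concentration-response curves normalized to no-enzyme control.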
* hit, by the source's call; i = inactive; ? = inconclusive; · = no result shown; [ ] = another dose, or the depositor's remark. Hits are enriched below; roughly 2.7% of the tested compounds scored in any of these assays. Calls follow the shape of the dose curve; as a rule, active = well fitted curve in the direction sought with a large enough effect; inconclusive = small, poorly fitted or top-dose-only effect, or another doubt; inactive = no such curve, though single readings can be large; an effect the other way counts as inactive or inconclusive. Potency is read from the fitted curve at half-maximal effect.

SMILES | TrxR1 inh | GLP1R inv ag | GLP1R ag | HEK293 tox | TrxR1 substrate | IDH1 R132H inh
Cc1ccc(CNC(=O)C(C)n2ccc3cc(S(=O)(=O)N4CCCC4)ccc32)cc1 (stereo unspecified) | 47% | -39% | · | -3% | 12% | -1%
CC(C)(C)OC(=O)N(Cc1ccccc1)Cc1cccc(OCc2cccc(NC(=O)C3CC3)c2)c1 | 37% | 10µM* | 0% | 12% | -5% | 0%[38.3 µM]
CN(CC(O)COc1ccc2ccccc2c1)C1CCCCC1 (stereo unspecified) | 4%[57.1 µM] | 8.9µM* | 0% | -20% | -3% | 5%
c1coc(-c2nc(-c3ccco3)c(-c3ccco3)nc2-c2ccco2)c1 | 2.8µM* | 7% | -4% | 55% | 9%[57.1 µM] | 0%
CC(=O)c1c(C)[nH]c(C(=O)Nc2ccc(C)c(S(=O)(=O)N(C)C)c2)c1C | 17%[57.1 µM] | -5% | 1% | -1% | -3% | 4%
COc1ccccc1COc1ccc2c(C)c(CCC(=O)O)c(=O)oc2c1C | 9%[57.1 µM] | 15% | -2% | -3% | 25%[57.1 µM] | 3%
CCOc1ccc(C2C(C(=O)c3ccc(C)o3)=C(O)C(=O)N2CCN2CCOCC2)cc1OC (stereo unspecified) | 56µM* | 0% | -12% | -6% | -7% | 7%
CC(=O)O[C@H](C)OC(=O)[C@@H](C)c1ccc(-c2ccccc2)c(F)c1 | · | · | -1% | · | · | ·
Cc1ccc(C)c(N2CCN(c3cc(C)nc4c(-c5ccc(Cl)cc5)c(C)nn34)CC2)c1 | -4% | 18% | · | -6% | 1% | ·
CCN(Cc1nc2ccccc2c(=O)[nH]1)C(=O)COc1ccccc1-c1ccccc1 | 11% | 11µM* | -5% | ? | 2% | 0%
CC(C)OC(=O)CN1C(=O)S/C(=C/c2ccc(N3CCCCC3)o2)C1=O | ? | -5% | -1% | -24% | -1% | 1%
O=C(Cc1ccc(F)cc1)NC1CC(=O)N(c2ccccc2)C1 (stereo unspecified) | 12%[57.1 µM] | 13% | · | 4% | 3%[57.1 µM] | 0%
CCc1ccc(NC(=O)c2cnn(-c3ccccc3)c2-n2cccc2)cc1 | -2% | ? | · | 9% | -6% | 9%
Cc1ccc(/C=C/C(=O)Nc2ncc(C)s2)o1 | 40µM* | 27% | 1% | 17% | 5% | 1%
O=C(C[n+]1ccc(-c2cc(C(=O)Nc3cccc(C(F)(F)F)c3)c3ccccc3n2)cc1)c1cccc([N+](=O)[O-])c1 | 8% | 11µM* | -1% | ? | -3% | 10%
Cc1ccc(N2C(=O)[C@@H]3C(c4cccnc4)=NO[C@@H]3C2=O)c(C)c1 | 13% | -1% | 0% | -1% | -1% | -20%
CCCCOc1cccc(C(=O)N2CCN(CCc3ccncc3)CC2)c1 | ? | -41% | · | 2% | 2% | -8%
O=C(O)CCCN1C(=O)/C(=C\c2ccc(-c3nc4ccccc4s3)o2)SC1=S | 50µM* | 10% | -1% | 40% | -8% | -4%
Clc1ncc(C#Cc2ccccc2)c2ncncc12 | 18µM* | · | · | · | 35% | ·
CC(NCC(O)COc1ccc2ccccc2c1)c1ccccc1 (stereo unspecified) | 4%[57.1 µM] | 2.8µM* | 10% | ? | 0%[57.1 µM] | 0%
O=C(/C=C/c1ccco1)N(Cc1cccc(Cl)c1)C1CCS(=O)(=O)C1 (stereo unspecified) | 8.9µM* | -23% | 10% | 0% | 7%[57.1 µM] | -1%
CCN(Cc1ccccc1)S(=O)(=O)c1ccc(N2CCCCS2(=O)=O)cc1 | 8%[57.1 µM] | -25% | · | 0% | -4%[57.1 µM] | -12%
O=c1c2ccccc2n2c(-c3ccccc3F)nnc2n1CCc1ccccc1 | 6% | -1% | · | 0% | -8% | 0%
Cc1cccc(N2CCN(C(=O)C3CCCN(S(=O)(=O)c4c(C)noc4C)C3)CC2)c1C (stereo unspecified) | 7%[57.1 µM] | 7.9µM* | -4% | -9% | -2%[57.1 µM] | 4%
O=C(NCC(c1ccco1)S(=O)(=O)c1cccs1)c1ccc(Cl)cc1 (stereo unspecified) | 5%[57.1 µM] | -16% | · | 1% | 3%[57.1 µM] | ·
SMILES | TrxR1 inh | GLP1R inv ag | GLP1R ag | HEK293 tox | TrxR1 substrate | IDH1 R132H inh
Cc1cccc(OCC(O)Cn2c(=N)n(Cc3ccccc3)c3ccccc32)c1 (stereo unspecified) | 17% | ? | -3% | -16% | -3% | 0%
C=CCN1C=C2C(=O)C(C)(OC(=O)C3CCCC3)C(=O)C(c3ccccc3)=C2C=C1CCCC(=O)OC (stereo unspecified) | 79µM* | 22% | 0% | -5% | 3% | 15%
CCN(CC)S(=O)(=O)c1cccc(NC(=O)CCNC(=O)c2ccc([N+](=O)[O-])cc2)c1 | 4% | -10% | 0% | 2% | -2% | -9%
COc1ccc(-c2cc(-c3cc(C)ccc3O)[nH]n2)cc1 | 7% | 10µM* | 15% | ? | -5% | 0%
CCN(CC)c1ccc2nc3ccc(N)cc3[n+](-c3ccccc3)c2c1 | -13% | ? | -30% | ? | -7% | -3%
O=[N+]([O-])c1ccc(-c2nc(-c3cccs3)c(-c3cccs3)[nH]2)cc1 | 3% | 3.2µM* | -5% | ? | 3% | -1%
CC(C)(C)OC(=O)N(Cc1ccccc1)Cc1ccccc1OCc1cccc(NC(=O)C2CC2)c1 | 30% | 10µM* | 3% | -2% | 0% | 2%[38.3 µM]
COc1ccc2c(c1)CCc1cc(C(=O)O)sc1-2 | 45µM* | 45% | 1% | 4% | i | -9%
O=C(NCCc1cccs1)c1ccc(Cl)c(Cl)c1 | 14%[57.1 µM] | ? | 12% | 2% | 8%[57.1 µM] | 9%
Cc1ccc(NC(=O)Cn2c(=O)c3ccccc3n3nncc23)cc1 | 5% | 4% | 1% | 12% | -3% | -9%
Cc1cc(C)c(C)c(S(=O)(=O)N2CCSCC2)c1C | 24% | 10µM* | -3% | 0% | 3% | 19%
CCCSc1nc(NCc2ccco2)c2c3c(sc2n1)COC(C)(C)C3 | 45µM* | -26% | 22% | 14% | -10% | 2%
Cc1cc(C)c2c(=O)c3c(oc2c1)C(=O)N(Cc1ccco1)C3c1ccccc1F (stereo unspecified) | 4% | 16% | · | 11% | 2% | ·
N#CC1(c2ccccc2)CCN(S(=O)(=O)c2ccc(OC(F)(F)F)cc2)CC1 | 7%[57.1 µM] | 10µM* | -1% | -3% | -6%[57.1 µM] | 0%
CCC1C(=O)C(C)(C)C(=O)OC1c1ccc([N+](=O)[O-])cc1 (stereo unspecified) | 9% | -7% | 15% | -8% | -5% | 0%
